Molecules are shown by their SMILES. “And” between values parts separate entries of the source, which are not always exact repeats. Equal entries are not always repeated. Results filed as inconclusive are left out. Values without a mark were called inactive. The source made the active and inactive calls. The call rests on the fitted dose curve; in most records, active means well fitted curve in the direction sought with a large enough effect; inconclusive means small, poorly fitted or top-dose-only effect, or another doubt; inactive means no such curve, though single readings can be large; an effect the other way counts as inactive or inconclusive.

For assay [1], the target named is Cellular tumor antigen p53 (Homo sapiens) (UniProt P04637). Put plainly: Primary qHTS for small molecule compounds that upregulate eGFP-tagged delta133p53alpha (in N-terminal) cells. (AID 2060322). Further: nearly all actives have a fitted effect of over 75% in size. Further: potency means the concentration at half of the fitted maximal effect.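 On activation: cells pre-induced with doxycycline then dosed without doxycycline; series mostly up to about 56 µM; 0% = DMSO vehicle and 100% = reference activator.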 The settings on record: NCI-H358 eGFP-delta133p53alpha fluorescence, 24 h; activation: hits give high values. Put shortly: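 NCI-H358 cells pre-induced 24 h with 10 ng/ml doxycycline for eGFP-delta133p53alpha, plated dox-free and exposed 24 h at 37C to titrated compounds. Fixed, Hoechst-stained; gated GFP peak intensity by laser scanning cytometry, normalized to DMSO (0%) and 57.5 uM 5-azacytidine (100%).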
Chain of Cellular tumor antigen p53 (Homo sapiens) (P04637 whole entry, looked up): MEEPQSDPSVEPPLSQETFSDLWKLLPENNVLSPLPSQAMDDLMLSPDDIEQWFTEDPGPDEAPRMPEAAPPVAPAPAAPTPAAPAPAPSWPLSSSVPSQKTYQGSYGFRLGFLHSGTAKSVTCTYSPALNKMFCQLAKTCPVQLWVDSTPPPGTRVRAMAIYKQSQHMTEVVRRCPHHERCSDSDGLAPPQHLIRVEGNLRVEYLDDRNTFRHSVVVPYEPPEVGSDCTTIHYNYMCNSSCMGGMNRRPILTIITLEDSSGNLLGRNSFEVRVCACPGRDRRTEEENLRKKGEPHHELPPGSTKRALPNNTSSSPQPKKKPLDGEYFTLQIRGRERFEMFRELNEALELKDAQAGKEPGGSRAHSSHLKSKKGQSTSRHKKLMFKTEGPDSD
(In general: In qHTS, concentration-response curves come from the screen itself.)

Assay [2] addresses Aldehyde dehydrogenase, mitochondrial (Homo sapiens) (UniProt P05091). Put plainly: qHTS for Inhibitors of the Aldehyde Dehydrogenase Family (ALDH2) Primary screen (AID 2061308).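 Further: plate controls were vehicle for no effect and reference inhibitor for full effect; nearly all actives have a fitted effect of over 55% in size.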
The target in assay [3] is Retinaldehyde dehydrogenase 3 (Homo sapiens) (UniProt P47895). Briefly: qHTS for Inhibitors of the Aldehyde Dehydrogenase Family (ALDH1A3) Validation screen (AID 2061312). Further: on the % scale 0 is the no-effect control and ±100 the full control effect; nearly all actives have a fitted effect of over 45% in size.
Assay [4] has the same target. Briefly: qHTS for Inhibitors of the Aldehyde Dehydrogenase Family (ALDH1A3) Primary screen (AID 2061315).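 Further: plate controls were DMSO vehicle for no effect and reference inhibitor for full effect.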
Assay [5] can be described thus: BET inhibitor-based combinations targeting novel dependencies in MECOM-rearranged (r) AML: SET-2 cell line (AID 2202231). Further: nearly all actives have a fitted effect of over 35% in size. Further: potency means the concentration at half of the fitted maximal effect.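 On viability: plate controls were DMSO treated cells for no effect and wells without cells for full effect.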 The conditions noted are these: SET-2 AML cells viability, CellTiter-Glo luminescence, 48 h; viability: hits give low values, concentration not given here. Put shortly:
(§1)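 500 cells/well; 11-pt dose curve; 48 h, standard incubator; CellTiter-Glo luminescence after 15 min RT; DMSO/empty-well normalization; AUC plus Z-AUC (mean-centered within each line).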

Assay [6] in a line: BET inhibitor-based combinations targeting novel dependencies in MECOM-rearranged (r) AML: OCI-AML3 cell line (AID 2202232). Further: nearly all actives have a fitted effect of over 35% in size. Further: potency means the concentration at half of the fitted maximal effect. The settings on record: Potency: OCI-AML3 viability. In short, it runs like this:
as §1

A short description of assay [7]: BET inhibitor-based combinations targeting novel dependencies in MECOM-rearranged (r) AML: MV-4-11 cell line (AID 2202233). Further: nearly all actives have a fitted effect of over 45% in size. Further: potency means the concentration at half of the fitted maximal effect. In short, it runs like this:
(§2)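 Cells were plated at 500 per well and exposed to each drug across an 11-point dose range for 48 hr at standard incubator conditions. Viability was read by CellTiter-Glo luminescence, and activity was expressed as AUC and per-cell-line Z-transformed AUC.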

Assay [8] is described as follows: BET inhibitor-based combinations targeting novel dependencies in MECOM-rearranged (r) AML: HNT-34 cell line (AID 2202234). Further: nearly all actives have a fitted effect of over 35% in size. Further: potency means the concentration at half of the fitted maximal effect. Put shortly: as §2
Assay [9] is described as follows: BET inhibitor-based combinations targeting novel dependencies in MECOM-rearranged (r) AML: UCSD-AML1 cell line (AID 2202235). Further: nearly all actives have a fitted effect of over 40% in size. Further: potency means the concentration at half of the fitted maximal effect. Put shortly:
as §2

Assay [10] is described as follows: BET inhibitor-based combinations targeting novel dependencies in MECOM-rearranged (r) AML: AML-191 cell line (AID 2202236; further: nearly all actives have a fitted effect of over 35% in size; further: potency means the concentration at half of the fitted maximal effect). Put shortly: as §1
A short description of assay [11]: BET inhibitor-based combinations targeting novel dependencies in MECOM-rearranged (r) AML: AML-194 cell line (AID 2202237; further: nearly all actives have a fitted effect of over 40% in size; further: potency means the concentration at half of the fitted maximal effect). In short, it runs like this:
as §1

For the compound `c1cc(Nc2cc(C3CC3)[nH]n2)nc(Nc2ccc3nc[nH]c3c2)n1`, the Potency in [1] is 0.849 µM (active); in [5], 0.662 µM (active); in assay [6], 0.263 µM (active); in assay [7], 0.0525 µM (active); in assay [8] it was 0.263 µM (active); in [9], 0.332 µM (active). Further, the Potency in [10] was 0.235 µM (active); in assay [11], 0.372 µM (active). Also, the Potency result in [2], in [3] and in assay [4] was “inactive” throughout.

One may read the viability as a read-out of living cells in per cent, often relative to untreated cells. Regarding `COc1nc(C)cnc1NS(=O)(=O)c1cccnc1-c1ccc(-c2nnco2)cc1`, the activation in assay [1] is 13.1% and 3.34%. Besides, the Potency result in [2], in assay [3], in assay [4], in assay [6], in [7] and in assay [8] was “inactive” throughout. Besides, the Potency result in assay [10] and in [11] was “inactive” in each case. In assay [5], the viability is 115%.

For the compound `COc1cc(CCc2cc(NC(=O)c3ccc(N4C[C@@H](C)N[C@@H](C)C4)cc3)n[nH]2)cc(OC)c1`, the activation in [1] was 1.33% and -3.34%. Besides, the Potency result in assay [2], in [3] and in assay [4] was “inactive” each time. Besides, the Potency in [5] was 20.9 µM (active); in [6], 18.6 µM (active); in assay [7], 2.09 µM (active); in assay [8] it was 7.42 µM (active); in [9], 7.42 µM (active); in [11], 14.8 µM (active).

Consider `COc1cc(-c2nn(C3CCC(N4CCN(C(C)=O)CC4)CC3)c3ncnc(N)c23)ccc1NC(=O)c1cc2ccccc2n1C` (stereo not drawn), for which the activation in assay [1] is 17.1%. Besides, the Potency entry in assay [2], in assay [3] and in assay [4] was “inactive” each time. In addition, the Potency in assay [5] is 9.34 µM (active); in [6], 7.42 µM (active); in [7], 9.34 µM (active); in assay [8], 2.09 µM (active); in [10] it was 5.9 µM (active); in assay [11], 4.17 µM (active).

Regarding `CCc1cccc2c3c([nH]c12)[C@@](CC)(CC(=O)O)OCC3`, the activation in assay [1] was -4.77%. Besides, the Potency entry in assay [2], in assay [3], in assay [4], in assay [6], in assay [7] and in assay [8] was “inactive” throughout. Moreover, the Potency entry in [9], in assay [10] and in [11] was “inactive” each time. Further, the viability in [5] is 112%.

Consider `CCC(C)(Oc1ccc(C2(c3ccc(OC(C)(CC)C(=O)O)cc3)CCCCC2)cc1)C(=O)O` (stereo not drawn), for which the activation in assay [1] is -25.7% and 13.4%. For the same compound, the Potency result in assay [2], in assay [3], in [4], in assay [6], in assay [7] and in assay [8] was “inactive” in each case. Besides, the Potency entry in assay [9] and in [11] was “inactive” each time. For the same compound, in [5], the viability was 114%.

In the case of `Cc1nc(Nc2n[nH]c3c2CN(C(=O)N[C@H](CN(C)C)c2ccccc2)C3(C)C)c2sccc2n1`, the Potency in [1] was 10.7 µM (active); in assay [5], 1.48 µM (active); in [6], 0.468 µM (active); in [7], 0.0235 µM (active); in assay [8], 1.18 µM (active); in [9], 0.148 µM (active). Moreover, the Potency in [10] is 1.18 µM (active); in assay [11], 1.66 µM (active). The Potency entry in assay [2], in assay [3] and in assay [4] was “inactive” throughout.

For `CC(=O)c1cnc2ccc(-c3cc(Cl)c(O)c(Cl)c3)nc2c1NC1CCC(CN(C)C)CC1` (stereo not drawn), the Potency was 153 nM (active) and 195 nM (active) in assay [1]; 0.0605 µM (active) in assay [5]; 0.121 µM (active) in assay [6]; 0.0171 µM (active) in [7]; 0.0481 µM (active) in assay [8]; 0.027 µM (active) in assay [9]. Also, the Potency in assay [10] is 0.0481 µM (active); in assay [11], 0.0605 µM (active). In addition, the activity change, negative = inhibition in assay [2] was 21.4% [at 11.2 µM]; in [3], 24.3% [at 20.1 µM]; in assay [4] it was 9.88% [at 11.2 µM].

Take `COc1cccc(-c2cc(F)ccc2C2Cc3nc(N)nc(C)c3C(=O)N2)n1` (stereo not drawn): the activation in assay [1] was 2.86%. Besides, the Potency result in [2], in [3] and in assay [4] was “inactive” each time. Also, the Potency in [5] is 0.0742 µM (active); in assay [6], 0.0661 µM (active); in [7], 0.0417 µM (active); in assay [8] it was 0.132 µM (active); in assay [9] it was 0.105 µM (active).

For the compound `O=P(O)(O)C(O)(Cc1cccnc1)P(=O)(O)O`, in assay [1], the activation was 20.9% and -4.4% and 7.64%. Further, the Potency entry in [2], in assay [3], in assay [4], in assay [6], in assay [7] and in [8] was “inactive” throughout. The Potency entry in assay [9], in assay [10] and in [11] was “inactive” each time. Further, the viability in [5] is 110%.

Regarding `O=C(O)CCNc1cc(N2CCc3ccccc3CC2)nc(-c2ccccn2)n1`, the activation in [1] is -6.15% and -0.477% and 0.955%. For the same compound, the Potency entry in assay [2], in assay [3], in assay [4], in assay [6], in assay [7] and in assay [8] was “inactive” each time. Moreover, the Potency entry in assay [9], in assay [10] and in [11] was “inactive” each time. Further, the viability in assay [5] is 103%.

As to `O=C(COCC(=O)N1CCN(C(c2ccccc2)c2ccccc2)CC1)Nc1ccc(Cl)cc1C(=O)O`, the activation in [1] was -25.3%. Also, the Potency result in assay [2], in [3], in [4], in assay [6], in [7] and in [8] was “inactive” in each case. Moreover, the Potency result in [9], in assay [10] and in assay [11] was “inactive” throughout. Besides, the viability in assay [5] was 119%.

As for `O=C(c1ccc(C(=O)N2CCC(N3CCCC3)CC2)c(Nc2ccccc2)c1)N1CCC(N2CCCC2)CC1`, in assay [1], the activation was 3.03% and -7.82%. In addition, the Potency result in assay [2], in assay [3], in assay [4], in assay [6], in assay [8] and in assay [9] was “inactive” in each case. For the same compound, the Potency result in assay [10] and in [11] was “inactive” in each case. In addition, in assay [5], the viability was 111%. Further, in [7], the Potency was 9.34 µM (active).

`Nc1ncnc2c1c(-c1cnc3[nH]ccc3c1)nn2C1CCCC1`: the Potency in assay [1] is 26.9 µM (active); in assay [5] it was 3.72 µM (active); in assay [6], 4.17 µM (active); in [7], 1.66 µM (active); in assay [8] it was 0.417 µM (active); in assay [9], 0.372 µM (active). Also, the Potency is 2.95 µM (active) in assay [10] and 1.86 µM (active) in assay [11]. The Potency entry in assay [2], in assay [3] and in assay [4] was “inactive” in each case.

Source of the values: PubChem BioAssay (NCATS).
